CXXC DNA block: inhibitors of human MLL CXXC domain-DNA interaction | Potency, µM (top dose mostly 115 µM), for inactives: at the top dose activity change, negative = inhibition, hits mostly inhibitors | AID 2662 | actives 0.037% (n = 290,000) | MLL-CXXC / FITC-HOXA9 DNA fluorescence polarization | Q03164; active means well fitted inhibition curve with a large enough effect in the polarisation, with a control signal flat, not every such curve was filed as active; inconclusive means small, poorly fitted or top-dose-only effect, or effect the other way, or a change in a side signal; inactive means no such curve, though single readings can be large or run the other way; the % refers to the polarisation; further: potency means the concentration at half of the fitted maximal effect
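Fluorescence polarization: 7 uM MLL-CXXC (stock) preincubated 5 min with compounds, then 50 nM fluorescein-HOX-A9 DNA (stock) added; 30 min ambient. Buffer 50 mM Tris-HCl pH 7.5, 50 mM NaCl, 1 mM DTT, 0.05% BSA.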
GAA inh: blocks human lysosomal alpha-glucosidase. P10253. purified human GAA, 4-MU-alpha-glucoside fluorescence. Potency, µM (titrated, usually from 76.9 µM), for inactives: at the top dose activity change, negative = inhibition, most hits filed as inhibitors. actives 0.005% (n = 200,000). AID 1466;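 further: potency means the concentration at half of the fitted maximal effect; plate controls were uninhibited enzyme wells for no effect and no-enzyme background for full effect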
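Human enzyme at 4 nM with 400 uM 4-methylumbelliferyl-alpha-D-pyranoside, citrate/phosphate buffer pH 5.0, 0.005% Tween-20, 20 min at room temperature. Compounds up to 77 uM. 4-MU fluorescence (Ex 365/Em 440) read after NaOH/glycine stop; AC50 from Hill fit.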
GAA glycogen mod: GAA glycogen-cleavage inhibition or activation; recombinant GAA, glycogen substrate, Amplex Red glucose oxidase fluorescence; Potency, µM (series often up to 76.4 µM), without a hit: at the top dose activity change, negative = inhibition, actives largely listed as inhibitors; actives 0.38% (n = 300,000); AID 2100;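 further: potency means the concentration at half of the fitted maximal effect; 0% = full enzyme reaction and -100% = no-enzyme basal signal; the screen sought inhibitors and activators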
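Recombinant enzyme (4 nM final) with compounds titrated up to 77 uM and bovine liver glycogen (30 ug) in citrate pH 5.0, 0.01% Tween-20, 37 C 40 min. Released glucose detected by Amplex Red/glucose oxidase (Ex 573/Em 610); AC50 from Hill fits.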
aGlu spleen mod: inhibits or activates alpha-glucosidase in human spleen homogenate. actives 0.006% (n = 240,000). Potency, µM (highest dose often 79.9 µM), without a hit: top-dose activity change, negative = inhibition, hits mostly inhibitors. human spleen homogenate, 4-MU-alpha-glucoside fluorescence;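 further: potency means the concentration at half of the fitted maximal effect; 0% = enzyme with vehicle and -100% = no enzyme basal signal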
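Human spleen homogenate (1 ug) with 4-methylumbelliferyl-alpha-D-glucopyranoside (1 mM final) in 50 mM citrate/phosphate pH 5.0, 0.01% Tween-20; 40 min at 37 C. Stopped at pH 10; 4-MU fluorescence Ex 365/Em 440 nm; AC50 by Hill fit.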
Menin MLL FP TR: inhibitors of human menin-MLL interaction, mutant MLL peptide; O00255; Menin + Texas Red MLL mutant peptide, fluorescence polarization; Potency, µM (series often up to 61.6 µM), inactives show at the highest dose FP activity change, negative = inhibition, actives largely listed as inhibitors; actives 0.23% (n = 270,000); AID 1768; active means well fitted inhibition curve with a large enough effect in the polarisation, with a control signal flat, not every such curve was filed as active; inconclusive means small, poorly fitted or top-dose-only effect, or effect the other way, or a change in a side signal; inactive means no such curve, though single readings can be large or run the other way; the % refers to the polarisation; further: potency means the concentration at half of the fitted maximal effect; % of control where 0% means no effect
Menin MLL FP FL: menin-MLL binding inhibition, fluorescein peptide; Fluorescence polarization, fluorescein-MLL peptide displacement from menin; FP activity change, % at 61.4 µM; 290,000 tested, under 10 active; active means well fitted curve in the direction sought with a large enough effect in the polarisation, not every such curve was filed as active; inconclusive means small, poorly fitted or top-dose-only effect, or effect the other way, or a change in a side signal; inactive means no such curve, though single readings can be large or run the other way; the % refers to the polarisation; further: % of control where 0% means no effect
MLL CXXC FP-Fl: inhibitors of human MLL CXXC domain-DNA interaction | shares compounds with CXXC DNA block | MLL CXXC-DNA binding, fluorescein FP | Potency, µM (doses to about 345 µM), without a hit: at the highest dose activity change, negative = inhibition, usual class: inhibitors | actives 70% (n = 200) | AID 624160; further: potency means the concentration at half of the fitted maximal effect; nearly all actives have a fitted effect of over 80% in size
MLL CXXC TxRed: inhibitors of human MLL CXXC domain-DNA interaction, Texas Red format | shares compounds with CXXC DNA block | MLL CXXC-DNA binding, Texas Red fluorescence polarization | Potency, µM (top dose mostly 345 µM), inactives show at the top dose activity change, negative = inhibition, actives largely listed as inhibitors | actives 40% (n = 200); further: potency means the concentration at half of the fitted maximal effect; on the % scale 0 is the no-effect control and ±100 the full control effect; nearly all actives have a fitted effect of over 75% in size
MLL CXXC HTRF: MLL CXXC-DNA interaction inhibition, HTRF readout; MLL CXXC-DNA binding, HTRF, biochemical; AID 624162; actives 30% (n = 210); Potency, µM (doses to about 172 µM), for the others: at the highest dose activity change, negative = inhibition, hits mostly inhibitors; shares compounds with CXXC DNA block; further: on the % scale 0 is the no-effect control and ±100 the full control effect; nearly all actives have a fitted effect of over 80% in size
* marks the source's active call; other numbers are inactive results; ? = inconclusive; / = not tested or not shown; [ ] = another dose, or the depositor's remark. In the library only some 0.45% were active in any assay of this set; here they are far more common. Unless noted, the call rests on the fitted dose curve; in most records, active means well fitted curve in the direction sought with a large enough effect; inconclusive means small, poorly fitted or top-dose-only effect, or another doubt; inactive means no such curve, though single readings can be large; an effect the other way counts as inactive or inconclusive.

SMILES	CXXC DNA block	GAA inh	GAA glycogen mod	aGlu spleen mod	Menin MLL FP TR	Menin MLL FP FL	MLL CXXC FP-Fl	MLL CXXC TxRed	MLL CXXC HTRF
CC(C)OCCCNC(=O)C(=O)Nc1ccc2nc3n(c(=O)c2c1)CCCCC3	/	/	-27%[76.3 µM]	/	/	/	/	/	/
Cn1ncc(N=Cc2c(O)ccc3ccccc23)c1C(=O)Nc1cccc(Cl)c1	45µM*	1%	-4%	6%	?	?	/	/	118%
COc1ccc(Cl)cc1NC(=O)Cn1cc(S(=O)(=O)Cc2cccc(Cl)c2)c2ccccc21	/	/	8%[76.3 µM]	/	/	/	/	/	/
O=c1[nH]c(S)c(/C=C2\C=Nc3ccccc32)s1	35µM*	?	-21%	-3%	/	?	126µM*	?	?
CSC1=NCCCN1C(=O)c1c(-c2ccccc2Cl)noc1C	?	-4%	-6%	15%	/	-3	?	25%	-5%
O=C(CC(C(=O)N1CCc2ccccc21)n1ccnc1)N1CCc2ccccc2C1 (stereo not given)	32µM*	-1%	1%	-5%	-23%	4	?	10%	2%
CCN(CC)CCC[C@H](C)Nc1c2ccc(Cl)cc2nc2ccc(OC)cc12	45µM*	/	/	-6%[29.1 µM]	-23%[24.8 µM]	?	50µM*	?	0%
COc1ccc(-c2oc3ncn4nc(COc5cccc(C)c5C)nc4c3c2-c2ccc(OC)cc2)cc1	/	/	-26%[76.3 µM]	/	/	/	/	/	/
O=C(O)/C=C/C(=O)c1c(-c2ccccc2)[nH]c2ccccc12	?	/	0%[76.3 µM]	/	80%	5	7.1µM*	159µM*	49µM*
O=C(O)c1ccc2c(c1)C(=O)/C(=C\c1ccco1)C2=O	32µM*	-11%	-12%	2%	?	4	22µM*	18%	49µM*
COc1ccc(C2OC34CCCCC3C(C#N)(C#N)C2(C#N)C(=N)O4)cc1 (stereo not given)	28µM*	?	-8%	18%	?	?	142µM*	113µM*	-3%
Cc1ccc(/C=C2/C(=O)c3ccc(C(=O)O)cc3C2=O)o1	40µM*	-7%	?	3%	?	?	?	?	39µM*
O=[N+]([O-])c1cc(C(F)(F)F)ccc1NCCc1c[nH]c2ccc(O)cc12	7%	-8%	9.9µM*	-6%	?	0	/	/	/
CC(=O)Nc1ccc(N/C=C/C(=O)C(C)(C)C)cc1	6%	-2%	-16%	-4%	16%	3	/	/	/
CC(=O)c1cccc(NC(=O)Nc2ccc3c(c2)OCO3)c1	-11%	/	-1%[76.3 µM]	/	/	/	/	/	/
Cc1nc2nc(-c3cccs3)cn2nc1C	35µM*	-8%	-16%	6%	-1%	?	126µM*	-3%	-1%
COC(=O)C1=C[C@@H](C(=O)OC)[C@@H]2C3=C(C(=O)[C@]2(C)NC(=O)c2ccccc2)[C@H](C)[C@@H]2C(=O)NC(=O)[C@@H]2[C@@H]3C1	/	/	/	8%	0%	2	/	/	/
Fc1ccccc1COc1ccc(Br)cc1CNCc1cccnc1	?	?	26%	-5%	?	-5	?	?	-10%
CC(C)COc1ccc(C(=O)Nc2cc(-c3ccccc3)no2)cc1	/	/	-6%[76.3 µM]	/	/	/	/	/	/
CCOc1ccc(Cc2n[nH]c(=S)n2N)cc1	0%	4%	4%	-4%	-1%	2	/	/	/
O=c1[nH]cc(F)c(=O)[nH]1	15%	-2%[15.4 µM]	1%	4%	6%	-4	/	/	/
C=Cc1c(C)/c2[n-]/c1=C\c1[n-]c(c(CC)c1C)/C=c1\[n-]c3c(c1C)C(=O)C(C(=O)[O-])C=3c1[n-]c(c(C)c1CCC(=O)[O-])\C=2.[Cu].[Na+].[Na+] (stereo not given)	?	/	/	3%	?	-27	45µM*	126µM*	7.7µM*
O=c1nc2c(O)cccn2c2c1c(=O)[nH]c1ccccc12	32µM*	?	-6%	-2%	0%	?	4µM*	?	?
CC1Cc2ccccc2N1C(=O)c1ccc2nccnc2c1 (stereo not given)	19%	/	-2%[76.3 µM]	/	/	/	/	/	/
CC(C)c1ccc2c(c1)CC[C@@H]1[C@@](C)(CN)CCC[C@]21C	/	/	/	13%	-3%[24.8 µM]	?	/	/	/
SMILES	CXXC DNA block	GAA inh	GAA glycogen mod	aGlu spleen mod	Menin MLL FP TR	Menin MLL FP FL	MLL CXXC FP-Fl	MLL CXXC TxRed	MLL CXXC HTRF
CCN(CC)C(=O)c1[nH]cnc1C(=O)N[C@@H](Cc1ccccc1)C(=O)OC(C)(C)C	4%	/	-5%[76.3 µM]	/	-22%	-1	/	/	/
C#CCOc1ccc(/C=C2/C(=O)N(c3cccc(C(=O)O)c3)N=C2C)cc1OC	45µM*	/	8%[76.3 µM]	/	?	-2	45µM*	71µM*	97µM*
COc1ccc2occ(C(=O)c3ccc(N)cc3)c2c1	?	/	-7%	/	26%	4	37%	36%	-1%
S=C(NC1CCCCC1)N1CCN(C2CCCCC2)CC1	?	7%	-4%	0%	?	-11	?	14%	0%
COCCCNC(=O)/C(C#N)=C/c1c(N2CCN(C)CC2)nc2c(C)cccn2c1=O	5%	/	-2%	/	15%	-10	/	/	/
O=C(N/N=C/c1cn(-c2ccccc2)nc1-c1ccc(F)cc1)c1ccc2c(c1)OCO2	26%	9%	-2%	-3%	?	2	/	/	/
O=C1Cc2cc(S(=O)(=O)N3CCN(c4ccc(Br)cc4)CC3)ccc2N1	/	/	-29%[76.3 µM]	/	/	/	/	/	/
